Measurements reported in PubChem BioAssay AID1159580 (chemical genetic matrix, 2015).
In all, about 5,500 compounds went through this assay and about 2,000 (36%) were called active. About 18% were inconclusive and are not listed. Rule as the data show it: active = normalized growth mostly below about 0.91 (no sharp cut-off); inconclusive = no clear call, values can overlap the other calls; inactive = mostly above about 0.92. Some of the results follow.

Assay: chemical genetic growth profiling, strain panel (AID 1159580);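 also: tested at 20 µM; growth read once vehicle control cultures reached saturation at 30 °C; 1 = growth at the plate median or of vehicle wells; lower values mean less growth of the strain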
Details: growth OD

Measured: normalized growth

COC(=O)C[C@H]1C(C)(C)C2(O)OC34CC2C(=O)[C@]1(C)C3CC[C@]1(C)C4=CC(=O)O[C@H]1c1ccoc1 (some centres not stated)
inactive: S. cerevisiae deletion strains, locus YJR043C, strain POL32, hits give low values 0.992 | S. cerevisiae deletion strains, locus YJR066W, strain TOR1, hits give low values 0.92 | S. cerevisiae deletion strains, locus YKL009W, strain mrt4, hits give low values 1.03 | S. cerevisiae deletion strains, locus YKL068W, hits give low values 1.01 | S. cerevisiae deletion strains, locus YKL085W, strain MDH1 (second series), hits give low values 1.02 | S. cerevisiae deletion strains, locus YKL085W, strain MDH1, hits give low values 1.02 | S. cerevisiae deletion strains, locus YKL160W, strain elf1, hits give low values 1.01 | S. cerevisiae deletion strains, locus YKL190W, strain CNB1, hits give low values 0.994 | S. cerevisiae deletion strains, locus YKR001C, strain vps1, hits give low values 1.01 | S. cerevisiae deletion strains, locus YKR026C, strain gcn3, hits give low values 0.991 | S. cerevisiae deletion strains, locus YKR091W, strain srl3, hits give low values 0.985 | S. cerevisiae deletion strains, locus YLL001W, strain dnm1, hits give low values 1.02 | S. cerevisiae deletion strains, locus YLL026W, hits give low values 0.998 | S. cerevisiae deletion strains, locus YLL041C, strain sdh2, hits give low values 0.979 | S. cerevisiae deletion strains, locus YLR027C, strain aat2, hits give low values 1 | S. cerevisiae deletion strains, locus YLR039C, strain RIC1, hits give low values 1.05 | S. cerevisiae deletion strains, locus YLR058C, strain SHM2, hits give low values 1 | S. cerevisiae deletion strains, locus YLR102C, strain apc9, hits give low values 1.01 | S. cerevisiae deletion strains, locus YLR113W, strain HOG1, hits give low values 1.01 | S. cerevisiae deletion strains, locus YLR221C, strain rsa3, hits give low values 0.991 | S. cerevisiae deletion strains, locus YLR258W, strain gsy2, hits give low values 0.989 | S. cerevisiae deletion strains, locus YLR262C, strain YPT6 (second series), hits give low values 1 | S. cerevisiae deletion strains, locus YLR262C, strain YPT6, hits give low values 1.08 | S. cerevisiae deletion strains, locus YLR268W, strain sec22, hits give low values 0.998 | S. cerevisiae deletion strains, locus YLR320W, strain mms22, hits give low values 0.989 | S. cerevisiae deletion strains, locus YLR342W, strain FKS1, hits give low values 0.977 | S. cerevisiae deletion strains, locus YLR357W, strain rsc2, hits give low values 0.999 | S. cerevisiae deletion strains, locus YLR370C, strain arc18, hits give low values 0.967 | S. cerevisiae deletion strains, locus YLR371W, strain rom2, hits give low values 0.998 | S. cerevisiae deletion strains, locus YLR384C, strain iki3, hits give low values 0.975 | S. cerevisiae deletion strains, locus YLR418C, strain cdc73, hits give low values 1.03 | S. cerevisiae deletion strains, locus YML016C, strain PPZ1, hits give low values 1 | S. cerevisiae deletion strains, locus YML032C, strain rad52, hits give low values 1.01 | S. cerevisiae deletion strains, locus YML120C, strain ndi1, hits give low values 0.981 | S. cerevisiae deletion strains, locus YML124C, strain tub3, hits give low values 1.01 | S. cerevisiae deletion strains, locus YMR058W, strain fet3, hits give low values 0.999 | S. cerevisiae deletion strains, locus YMR078C, strain ctf18, hits give low values 1.01 | S. cerevisiae deletion strains, locus YMR125W, strain sto1, hits give low values 0.982 | S. cerevisiae deletion strains, locus YMR129W, hits give low values 0.994 | S. cerevisiae deletion strains, locus YMR205C, strain PFK2, hits give low values 1.01 | S. cerevisiae deletion strains, locus YMR223W, strain ubp8, hits give low values 1.01 | S. cerevisiae deletion strains, locus YMR231W, strain pep5, hits give low values 0.957 | S. cerevisiae deletion strains, locus YMR307W, strain GAS1, hits give low values 0.93 | S. cerevisiae deletion strains, locus YNL067W, strain RPL9B, hits give low values 1 | S. cerevisiae deletion strains, locus YNL071W, strain lat1, hits give low values 0.989 | S. cerevisiae deletion strains, locus YNL153C, strain GIM3, hits give low values 1.01 | S. cerevisiae deletion strains, locus YNL183C, strain NPR1, hits give low values 0.931 | S. cerevisiae deletion strains, locus YNL209W, strain ssb2, hits give low values 0.984 | S. cerevisiae deletion strains, locus YNL233W, strain BNI4, hits give low values 0.985 | S. cerevisiae deletion strains, locus YNL248C, strain rpa49, hits give low values 1 | S. cerevisiae deletion strains, locus YNL250W, strain rad50, hits give low values 1.01 | S. cerevisiae deletion strains, locus YNL271C, strain bni1, hits give low values 1.01 | S. cerevisiae deletion strains, locus YNL298W, strain CLA4, hits give low values 1 | S. cerevisiae deletion strains, locus YNL307C, strain MCK1, hits give low values 1 | S. cerevisiae deletion strains, locus YNL322C, strain KRE1 (second series), hits give low values 0.981 | S. cerevisiae deletion strains, locus YNR049C, strain mso1, hits give low values 0.988 | S. cerevisiae deletion strains, locus YNR052C, strain pop2, hits give low values 1.01 | S. cerevisiae deletion strains, locus YOL006C, strain TOP1, hits give low values 1.01 | S. cerevisiae deletion strains, locus YOL012C, strain htz1 0.65 | S. cerevisiae deletion strains, locus YOL147C, strain pex11, hits give low values 1.01 | S. cerevisiae deletion strains, locus YOR001W, strain rrp6, hits give low values 0.953 | S. cerevisiae deletion strains, locus YOR061W, strain CKA2, hits give low values 1.01 | S. cerevisiae deletion strains, locus YOR069W, strain VPS5, hits give low values 0.997 | S. cerevisiae deletion strains, locus YOR070C, strain gyp1, hits give low values 0.992 | S. cerevisiae deletion strains, locus YOR080W, strain dia2, hits give low values 0.988 | S. cerevisiae deletion strains, locus YOR083W, strain WHI5, hits give low values 1.02 | S. cerevisiae deletion strains, locus YOR106W, strain vam3, hits give low values 1.03 | S. cerevisiae deletion strains, locus YOR136W, strain idh2, hits give low values 1.01 | S. cerevisiae deletion strains, locus YOR144C, strain elg1, hits give low values 1.02 | S. cerevisiae deletion strains, locus YOR184W, strain ser1, hits give low values 0.996 | S. cerevisiae deletion strains, locus YOR231W, strain MKK1, hits give low values 1.01 | S. cerevisiae deletion strains, locus YOR265W, strain rbl2, hits give low values 0.984 | S. cerevisiae deletion strains, locus YOR270C, strain vph1, hits give low values 0.98 | S. cerevisiae deletion strains, locus YOR290C, strain snf2, hits give low values 0.97 | S. cerevisiae deletion strains, locus YOR316C, strain cot1, hits give low values 1.02 | S. cerevisiae deletion strains, locus YPL051W, strain arl3, hits give low values 1.01 | S. cerevisiae deletion strains, locus YPL078C, strain atp4, hits give low values 1.01 | S. cerevisiae deletion strains, locus YPL106C, strain sse1, hits give low values 0.969 | S. cerevisiae deletion strains, locus YPL240C, strain hsp82, hits give low values 0.988 | S. cerevisiae deletion strains, locus YPL241C, strain CIN2, hits give low values 1 | S. cerevisiae deletion strains, locus YPL256C, strain CLN2, hits give low values 0.942 | S. cerevisiae deletion strains, locus YPR119W, strain clb2, hits give low values 1.01 | S. cerevisiae deletion strains, locus YPR141C, strain kar3, hits give low values 1.01 | S. cerevisiae deletion strains, locus YPR163C, strain tif3, hits give low values 1.01 | S. cerevisiae deletion strains, locus YPR167C, strain met16, hits give low values 1.01 | S. cerevisiae deletion strains, strain wtn01, hits give low values 1 | S. cerevisiae strains, strain wild type, hits give low values 0.996
